Assay [1] addresses human Vitamin D Receptor (VDR), VDR (gene 7421) (UniProt P11473). Briefly: ATG_VDR_TRANS: Attagene TRANS-FACTORIAL HepG2 Assay for human Vitamin D Receptor (VDR) (AID 2283022; active = hit-call score of the fitted dose curve at least 0.9, where 1 is the maximum). The gist of the method: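 RT-PCR/capillary electrophoresis read-out of reporter mRNA induction in transiently transfected HepG2; 24 h dosing; chimeric NR-Gal4 (TRANS format); gain-of-signal fit against DMSO baseline.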

Assay [2] can be described thus: BSK_3C_SRB: Viability Assessment in the BioMAP Diversity Plus: 3C Assay (AID 2283023).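 Also: fitted both ways against DMSO so a hit may be signal rise or drop.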 The following applies: primary human endothelial cells (HUVEC). The method in brief: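 HUVEC, 24 h post-dose; 10% TCA fix, 0.1% SRB stain, A560 nm. Bidirectional curve fit vs DMSO negative control.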
Read-out in assay [3]: Matrix Metallopeptidase 1 (MMP1), MMP1 (gene 4312)
The experiment in a line: BSK_BE3C_MMP1: BioMAP Diversity Plus: BE3C Assay for Matrix Metallopeptidase 1 (MMP1) Biomarker Activity (AID 2283024). The following applies: primary human bronchial epithelial cells; actives raise or lower the signal. The gist of the method:
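Primary human bronchial epithelial cells were dosed with test chemicals, and MMP1 levels were measured by ELISA 24 h later. Data were fitted bidirectionally against DMSO as the negative control and activity baseline.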

Assay [4] can be described thus: BSK_3C_Vis: BioMAP Diversity Plus: 3C Assay for Morphology Visualization (AID 2283025).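 Also: fitted both ways so gain or loss versus DMSO counts.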 To be noted: primary human endothelial cells (HUVEC). The gist of the method: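 Human umbilical vein endothelial cells in the 3C system were imaged by light microscopy 24 h after chemical dosing to record cell morphology. Activity was fitted bidirectionally against DMSO as negative control and baseline; the endpoint serves as a background control.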

Read-out in assay [5]: Pselectin, SELP (gene 6403)
The experiment in a line: BSK_4H_Pselectin: BioMAP Diversity Plus: 4H Assay for Pselectin Biomarker Activity (AID 2283026). To be noted: primary human endothelial cells (HUVEC); actives raise or lower the signal. The method in brief: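 Primary human umbilical vein endothelial cells were exposed to test chemical for 24 h, then cell-surface P-selectin was quantified by ELISA. Activity was fitted bidirectionally against DMSO as negative control and baseline.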

A short description of assay [6]: BSK_BE3C_SRB: Viability Assessment in the BioMAP Diversity Plus: BE3C Assay (AID 2283028).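 As to AC50: fitted both ways so AC50 may mark signal gain or loss versus DMSO.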 To be noted: primary human bronchial epithelial cells. The method in brief: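 Primary human bronchial epithelium; chemical dosing, 24 h; 10% TCA fix, 0.1% SRB stain, A560; bidirectional fit vs DMSO baseline.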
Read-out in assay [7]: Thrombomodulin, THBD (gene 7056)
Briefly: BSK_3C_Thrombomodulin: BioMAP Diversity Plus: 3C Assay for Thrombomodulin Biomarker Activity (AID 2283029). To be noted: primary human endothelial cells (HUVEC); actives raise or lower the signal. The gist of the method: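 Primary human umbilical vein endothelial cells (3C system) were exposed to chemical for 24 h, then thrombomodulin levels were measured by ELISA. Activity was fitted bidirectionally against the DMSO negative control as baseline.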

Read-out in assay [8]: Urokinase-type plasminogen activator receptor (uPAR), PLAUR (gene 5329)
Briefly: BSK_4H_uPAR: BioMAP Diversity Plus: 4H Assay for Urokinase-type plasminogen activator receptor (uPAR) Biomarker Activity (AID 2283030). The following applies: primary human endothelial cells (HUVEC); actives raise or lower the signal. The method in brief: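 HUVEC, 24 h post-dose; uPAR by ELISA; bidirectional fit vs DMSO baseline.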

Read-out in assay [9]: Vascular endothelial growth factor receptor 2 (Homo sapiens) (UniProt P35968)
The experiment in a line: BSK_4H_VEGFRII: BioMAP Diversity Plus: 4H Assay for Vascular endothelial growth factor receptor 2 (VEGFR2) Biomarker Activity (AID 2283031).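 As to AC50: cell-surface VEGFR2 protein level quantified by ELISA.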 To be noted: primary human endothelial cells (HUVEC); actives raise or lower the signal. The gist of the method: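 HUVEC (human primary), 4H system; 24 h post-dose; VEGFRII by ELISA; bidirectional curve fit vs DMSO baseline; gain or loss of signal scored.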

Assay [10] can be described thus: BSK_4H_SRB: Viability Assessment in the BioMAP Diversity Plus: 4H Assay (AID 2283027).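 Also: cells exposed to compound for 24 h before staining.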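 As to AC50: curves fitted both ways versus DMSO so AC50 may be loss or gain.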 To be noted: primary human endothelial cells (HUVEC). The method in brief:
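Human umbilical vein endothelial cells, 24 h after chemical dosing; total protein measured by 0.1% sulforhodamine B staining after 10% TCA fixation, read at 560 nm. Bidirectional fitting against DMSO.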

Where “and” joins values, the source holds several entries; their conditions need not be identical. Equal values may be shown once. Records with an inconclusive call do not appear. Some compounds were tested as several samples or in several runs, with calls that do not always agree. Calls of active or inactive are those of the source. The calls were made as follows, unless noted: active = hit-call score of the fitted dose curve at least 0.9, where 1 is the maximum; inactive = score below 0.9.

human Vitamin D Receptor (VDR), VDR (gene 7421), sequence (P11473 whole entry, looked up, the tested form may be a part): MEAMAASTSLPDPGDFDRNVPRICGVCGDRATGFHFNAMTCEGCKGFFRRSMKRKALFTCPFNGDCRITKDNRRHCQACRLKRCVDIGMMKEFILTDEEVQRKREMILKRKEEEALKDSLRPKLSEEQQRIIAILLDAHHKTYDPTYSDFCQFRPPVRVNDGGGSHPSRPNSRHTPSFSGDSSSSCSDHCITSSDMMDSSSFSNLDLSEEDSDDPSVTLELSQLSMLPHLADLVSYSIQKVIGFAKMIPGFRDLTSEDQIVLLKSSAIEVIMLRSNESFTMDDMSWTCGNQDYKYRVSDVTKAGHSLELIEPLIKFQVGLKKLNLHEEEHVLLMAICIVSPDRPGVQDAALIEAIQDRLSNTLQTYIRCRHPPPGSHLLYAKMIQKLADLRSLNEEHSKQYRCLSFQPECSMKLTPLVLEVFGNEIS

What is called AC50 is the concentration giving half of the maximal activity seen. With `CCCOc1sc(C(=O)N2CCC(c3cc(CN)ccc3F)CC2)c(C)c1Br`, in [1], the molecule was classed as inactive. Also, the AC50 in [2] was 5 µM (active); in assay [3], 11.1 µM (active); in [4], 8.81 µM (active); in [5] it was 6.2 µM (active); in assay [6], 4.93 µM (active); in assay [7] it was 4.5 µM (active). For the same molecule, the AC50 in [8] was 6.64 µM (active); in assay [9], 4.78 µM (active).

Turning to `COCC(C)OCC(C)O` (stereo not drawn), the result in assay [2], in assay [3], in assay [5], in [6], in [7] and in assay [8] was inactive. The result in assay [9] was inactive. In addition, the AC50 in assay [4] was 39 µM (active).

`CC#C[C@]1(O)CC[C@H]2[C@@H]3CCC4=CC(=O)CCC4=C3[C@@H](c3ccc(N(C)C)cc3)C[C@@]21C`: the concentration at half-maximal activity (AC50) in assay [2] was 30.5 µM (active); in assay [3], 0.623 µM (active); in assay [5], 29.9 µM (active); in [10], 29.1 µM (active); in [8], 3.97 µM (active). Further, the result in [4], in assay [6], in assay [7] and in [9] was inactive.

As to `N#C[C@@H]1CC(F)(F)CN1C(=O)CNC1CC2CCC(C1)N2c1ncccn1` (stereo partly drawn), the half-maximal activity concentration (AC50) in assay [2] is 8.06 µM (active); in [4], 5.57 µM (active). Moreover, the outcome in assay [3], in [5], in [10], in assay [6], in assay [7] and in [8] was inactive. Moreover, the result in assay [9] was inactive.

In the case of `Cc1cc(CCN2CCN(c3nsc4ccccc34)CC2)cc2c1NC(=O)CC2(C)C`, the molecule was called inactive in assay [1] and in [9]. Besides, the AC50 in [2] was 26.5 µM (active); in assay [3], 31.2 µM (active); in assay [4], 16.3 µM (active); in [5] it was 16.5 µM (active); in [6], 32.4 µM (active); in assay [7] it was 4.31 µM (active). Besides, the AC50 in assay [8] was 4.39 µM (active).

For the molecule `CC(C)(C)c1cc(C(C)(C)C)c(O)c(C(C)(C)C)c1`, the outcome in assay [2], in assay [4], in assay [10], in [6], in assay [8] and in assay [9] was inactive. Besides, the AC50 was 10.5 µM (active) in assay [3], 20 µM (active) in assay [5] and 6.29 µM (active) in assay [7].

Consider `CC(C)CCCCCCOC(=O)CCCCC(=O)OCCCCCCC(C)C`, for which the result in assay [2], in assay [3], in [4], in assay [5], in assay [10] and in [6] was inactive. Also, the outcome in assay [7], in assay [8] and in assay [9] was inactive.

Consider `COCC(C)O` (stereo not drawn), for which the call in [1], in assay [2], in assay [3], in assay [4], in assay [5] and in assay [6] was inactive. Moreover, the outcome in assay [7], in assay [8] and in assay [9] was inactive.

`Cc1cc(C)c(O)c(C)c1`: the result in [2], in [3], in assay [4], in assay [5], in [6] and in assay [7] was inactive. Besides, the result in [8] and in assay [9] was inactive.

Consider `CC[C@H](C)[C@@H](C(=O)O)n1sc2ccccc2c1=O`, for which the molecule was classed as inactive in assay [1], in [2], in assay [3], in [4], in [5] and in assay [6]. Besides, the result in assay [7], in assay [8] and in [9] was inactive.

`CCCCCCCCCCCCCC[N+](C)(C)C`: the result in assay [1], in [8] and in assay [9] was inactive. Besides, the half-maximal activity concentration (AC50) in [2] is 1.38 µM (active); in assay [3] it was 5.8 µM (active); in [4], 3.02 µM (active); in assay [5], 1.95 µM (active); in assay [6], 5.28 µM (active).

As to `CCCCC(CC)COC(=O)CCCCC(=O)OCC(CC)CCCC` (stereo not drawn), the result in [2], in assay [3], in assay [4], in assay [5], in assay [6] and in assay [7] was inactive. Moreover, the result in [8] and in [9] was inactive.

Turning to `O=C(O)Cc1cc(I)c(Oc2cc(I)c(O)c(I)c2)c(I)c1`, the molecule was called inactive in assay [1], in assay [2], in assay [3], in [4], in [7] and in [9]. In addition, the concentration at half-maximal activity (AC50) in [5] was 20.2 µM (active); in [6] it was 8.8 µM (active); in assay [8], 19.9 µM (active).

For the molecule `O=C(OCCOCCOC(=O)c1ccccc1)c1ccccc1`, the result in assay [2], in assay [3], in assay [4], in [5], in assay [6] and in assay [7] was inactive. In addition, the outcome in assay [8] and in assay [9] was inactive.

As for `Nc1cccc2c(N)cccc12`, the call in assay [1], in [2], in assay [3], in assay [4], in assay [5] and in [6] was inactive. Further, the result in assay [7], in [8] and in assay [9] was inactive.

As to `O=[N+]([O-])c1ccc(O)cc1`, the outcome in assay [2], in assay [3], in assay [4], in [5], in [6] and in assay [7] was inactive. Moreover, the result in [8] and in [9] was inactive.

Turning to `FC(F)(I)C(F)(F)C(F)(F)C(F)(F)C(F)(F)C(F)(F)I`, the AC50 is 14.6 µM (active) [middle of 5 runs] in [5]; 23.6 µM (active) [middle of 5 runs] in assay [6]; 30 µM (active) [middle of 4 runs] in [7]; 55.1 µM (active) and 7.3 µM (active) in [9]. Further, the result in [7] and in [9] was inactive.

For `CCOC(=O)CC(O)(CC(=O)OCC)C(=O)OCC`, the outcome in assay [2], in assay [3], in assay [4], in assay [5], in [10] and in assay [6] was inactive. Besides, the result in [7], in [8] and in [9] was inactive.

(Values after PubChem BioAssay (EPA / NIEHS).)
